Data: PubChem BioAssay (NCI)
About 83,000 compounds went through this panel and 20% of them were active in at least one assay; those are over-represented in the sample as a whole.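 Negative percent growth values reflect cell death: -40 means 40% of the cells present at the start died, and -100 means all died.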 Unmarked numbers belong to inactive results. Activity calls are given as the source filed them.

Each compound was assayed on HL-60(TB) leukemia (assay: NCI-60 one-dose screen, 48 h (100 = growth as untreated, 0 = no growth, -100 = all killed)). Conditions: 10 µM unless noted.
Experimental: Growth inhibition of the HL-60(TB) human tumor cell line is measured as a screen for anti-cancer activity. Cells are grown in 96 well plates and exposed to the test compound for 48 hours. Compounds are tested at a single concentration, which is 10^-5 M for most compounds. The reported endpoint is percent growth (GI% or GIPRCNT), where numbers from 0 - 100% represent growth inhibition, and numbers from -100% - 0 represent cell death. For example, a value of 40 represents 60% growth inhibition. A value of 0 means no net growth occurred over the course of the experiment. A value of -40 indicates 40% of cells at the beginning of the experiment died by the end of the experiment. A value of -100 means all cells are dead at the end of the experiment.
NCI-60 Human Tumor Cell Lines Screen was performed using the standard one-dose NCI protocol, which is described in more detail at https://dtp.cancer.gov/discovery_development/nci-60/default.htm.
Compounds with GIPRCNT values below 10 were considered active. Activity score was based on GIPRCNT using the following formula: […]
Score is 0 for GIPRCNT values of 100 or above, 50 for GIPRCNT values of 0, and 100 for GIPRCNT values of -100.

| Structure (SMILES) | growth |
| --- | --- |
| CC(C)(C)Nc1nc2c(OCCc3ccccc3)cccn2c1-c1ccc(O)cc1 | -9.89% (active) |
| CCC(=C(c1ccc(OCCN2CCCCCC2)cc1)c1ccc(OCCN2CCCCCC2)cc1)c1ccc(Cl)cc1 | -38.8% (active) |
| O=C1Nc2ccc(F)cc2/C1=C\C(=O)c1ccc(NS(=O)(=O)c2ccccc2)cc1 | 33.1% |
| CC(C)(O)c1cncc(-c2ccc3ncc(C#N)c(N4CCc5cc(F)c(Cl)cc54)c3c2)c1 | 11.5% |
| Cn1ccnc1C(=O)/C=C/C=C/c1ccc(C(=O)Nc2ccc(F)cc2)cc1 | 13.3% |
| CC1(C)C=Cc2cc(/C(N)=N/C(N)=N/c3nc4ccccc4s3)ccc2O1 | 72.9% |
| CCC(=O)Nc1cc(Nc2cc(NC3CC3)n3ncc(C#N)c3n2)ccc1C | 5.84% (active) |
| Cc1csc(/N=C(N)/N=C(\N)c2cccc(C#N)c2)n1 | 70.8% |
| CCOC(=O)c1c(NC(=O)c2cccc(C(F)(F)F)c2)sc2c1CCC(=O)C2 | 37.7% |
| C=C(C)[C@@H]1CC[C@]2(COCCCNCCCN)CC[C@]3(C)[C@H](CC[C@@H]4[C@@]5(C)CC[C@H](O)C(C)(C)[C@@H]5CC[C@]43C)[C@@H]12 | -28.1% (active) |
| CCOP(=O)(OCC)OC[C@]12CCC(C)(C)C[C@H]1C1=CC[C@@H]3[C@@]4(C)C/C(=C\c5cccnc5)[C@H](OP(=O)(OCC)OCC)C(C)(C)[C@@H]4CC[C@@]3(C)[C@]1(C)CC2 | -22.2% (active) |
| Cc1ccccc1N1CCN(C2=C(Cl)C(=O)c3ncccc3C2=O)CC1 | 4.21% (active) |
| O=C1[C@H]2Cc3c([nH]c4ccccc34)[C@H](c3ccc(Cl)cc3)N2C(=O)CN1C1CCN(Cc2c(Cl)cccc2Cl)CC1 | 62.1% |
| O=C1CSC(c2cn(-c3ccccc3)nc2-c2ccc(Cl)cc2)N1c1ccccc1 (stereo not given) | 117% |
| CCOC(=O)c1c(N)c(C#N)cn1Cc1ccc(Cl)cc1Cl | 60.6% |
| CC1=C(CN(O)C(N)=O)C2=C(C)C3(CC3)[C@](C)(O)C(=O)C2=C1 | -16.6% (active) |
| COc1ccc(Cn2cc3c(c2-c2cc(OC)c(OC)c(OC)c2)CCCc2cnoc2-3)cc1N | -9.82% (active) |
| O=c1[nH]c2ccccc2cc1CSc1ccccc1Nc1nccc(-c2ccc(Cl)cc2)n1 | 102% |
| O=S(=O)(Nc1ccc(I)c(Cl)c1)c1ccc(-c2cnc(C3CC3)o2)cc1 | -1.6% (active) |
| COc1ccc(-c2nc(C(Cl)Cl)nc3cc(-c4ccccc4)nn23)cc1 | -7.77% (active) |

| Structure (SMILES) | growth |
| --- | --- |
| Clc1ccc(-c2csc(N/N=C/c3nc4ccccc4n3C3CC3)n2)cc1 | 107% |
| O=S(=O)(NCCCNc1nccc(-c2[nH]c(-c3ccccc3)nc2-c2ccc(F)c(O)c2)n1)c1cccc2ccccc12 | 59.4% |
| CCN(CC)CCCC(C)NCC(=O)NC(c1ccc2c(c1)OCO2)c1cc(Cl)c2cccnc2c1O (stereo not given) | 7.29% (active) |
| O=C1Nc2cc(Cl)ccc2/C1=C\c1ccc(OCc2ccc([N+](=O)[O-])cc2)cc1 | 96.9% |
| Nc1cc(F)ccc1NC(=O)c1ccc(NC(=O)C/C=C/c2cccnc2)cn1 | 11.3% |
| NS(=O)(=O)c1ccc(Nc2nc(Nc3ccccc3)nc(N3N=C(c4ccc(Cl)cc4)CC3c3ccc(Cl)cc3)n2)cc1 (stereo not given) | 25.6% |
| CCCC(=O)NC(c1ccc2c(c1)OC(F)(F)O2)c1cc(C)c2cccnc2c1O (stereo not given) | -4.8% (active) |
| O=C1[C@@H]2Cc3c([nH]c4ccccc34)[C@@H](c3ccc(Cl)cc3)N2C(=O)CN1C1CCN(Cc2c(F)cccc2F)CC1 | 0.352% (active) |
| CC(=O)Nc1cccc(Nc2nc(N[C@H](C)c3ccccc3)c3ccccc3n2)c1 | 13.6% |
| c1ccc(-c2c(-c3ccccc3)[n+](Cc3ccc4ccccc4c3)c(-c3ccccc3)n2Cc2ccc3ccccc3c2)cc1 | -59.9% (active) |
| CCc1cccc2c3c(sc12)C(c1ccc(OC)cc1)C(C#N)=C(/N=C/c1ccc(Cl)cc1)O3 (stereo not given) | 2.87% (active) |
| Cc1cc(O)c2c(c1)C(=O)C(c1c(C)cc3c(c1O)C(=O)C=CC3=O)=CC2=O | 55% |
| COc1cc2nc(-c3ccc(C(F)(F)F)cc3)cc(OCCCNCC3CCCO3)c2cc1OC (stereo not given) | 11.9% |
| COc1cc(Cn2cc3c(c2)-c2onc(CN4CCOCC4)c2CC3)cc(OC)c1OC | 99.9% |
| CN1CCN(CCCCCC(=O)Nc2nc(-c3cccc(NS(=O)(=O)c4cccc5c(N(C)C)cccc45)c3)cs2)CC1 | 75.1% |
| NC(=S)N/N=C(/C=C/c1cn(-c2ccccc2)nc1-c1ccc(Cl)cc1)c1cc2ccccc2oc1=O | 43.9% |
| COc1cc2oc(-c3cccc(NC(=O)c4cc(NC(=O)[C@H](C)NC(=O)OC(C)(C)C)ccc4C)c3)cc(=O)c2c(OC)c1OC | 62.6% |
| COc1ccc(/C=N/NC2=NC3C(S2)N(C)C(=O)N3C)cc1 (stereo not given) | -28.8% (active) |
| Cn1cc(-c2cc3ncnc(Nc4ccc(CC(=O)Nc5nc(C(C)(C)C)cs5)cc4)c3s2)cn1 | 29.2% |
| Cc1nc(/N=C(N)/N=C(\N)c2cccc(Br)c2)sc1C | 12.4% |
